± gives the standard deviation of the averaged measurements. In all, about 25,000 sequences were measured (“ln(normalized median fluorescence intensity)”: median about 8.9, highest 2% from about 10 on). Shown is part of a subset that was picked to be rich in the highest values.

For this experiment, the system named is PfAP2-LT AP2 domain (GST-tagged). As to the kind of experiment: gcPBM binding intensity (ln(normalized median fluorescence intensity)); higher = stronger DNA binding. Summed up: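 GST-fused DNA-binding domains of P. falciparum, expressed in E. coli, were applied at about 25 μg on average for 1 h to an Agilent 4 × 180k array of primer-extended double-stranded 36-bp intergenic genomic probes and negative controls. Binding intensity is the highest Masliner-normalised natural-log median intensity across replicate spots of either probe orientation, measured with Alexa488 anti-GST antibody and a 488 nm scan.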
In the case of “GGTATACACAAGTATACACACATATATATATATATA [CACACA_site9063]”, the “gcPBM binding intensity (ln)” value came to 10.16 ± 0.099.

Turning to “CACACCCACCAACACACACACACACCCACCCATATA [CACACA_site366]”, the “gcPBM binding intensity (ln)” value was 10.3 ± 0.12.

Regarding “CATATATACACATACACACACACACGGACACGCACA [CACACA_site6910]”, the “gcPBM binding intensity (ln)” value was found to be 10.07 ± 0.085.

For the sequence “TTGGCATACAGACACACACACACACGCCCACATATA [CACACA_site6425]”, the “gcPBM binding intensity (ln)” value was 10.1 ± 0.38.

In the case of “AACAAAAAAACAAACACACACACACCCATATATATA [CACACA_site3652]”, the “gcPBM binding intensity (ln)” value is 10.03 ± 0.042.

“TGCAACAAAATAAACACACACACACCCCCACAAAAA [CACACA_site3388]”: the “gcPBM binding intensity (ln)” value came out at 10.36 ± 0.057.

“ACAATAAACATATATACACACACAAAAAAAAAAACA [CACACA_site8033]”: the “gcPBM binding intensity (ln)” value amounted to 9.64 ± 0.33.

“AAGAACAGAACGTACACACACATATTTATATTTATA [CACACA_site7594]”: the “gcPBM binding intensity (ln)” value was found to be 9.55 ± 0.3.

For the sequence “AACAAAATTGAAGGAACACACATACATATTTATATA [CACACA_site6227]”, the “gcPBM binding intensity (ln)” value was 9.07 ± 0.41.

On to “TGAACACAGACAAATACACACAAAAAAAATAAATAA [CACACA_site4298]”, for which the “gcPBM binding intensity (ln)” value is 9.28 ± 0.57.

As for “AATAAAATAATAGGCACACATATATATATATATTAT [CACACA_site273]”, the “gcPBM binding intensity (ln)” value stood at 9.2 ± 0.37.

With “ATATATATATGTATGTATATATATATATATATGTTT [CACACA_negctrl_site248]”, the “gcPBM binding intensity (ln)” value is 9.08 ± 0.34.

For “AAAAAAAAAAAAAAAACACACAATTGAATTATTAAG [CACACA_site2864]”, the “gcPBM binding intensity (ln)” value stood at 8.7 ± 0.61.

Turning to GTGTAATGCTTATCGGTGCATATATATATATATATA, the “gcPBM binding intensity (ln)” value amounted to 10.13 ± 0.021.

Consider ATGATATGCAATTTAGTGCATAACAAAATTGGTATA, for which the “gcPBM binding intensity (ln)” value is 8.79 ± 0.5.

For the sequence “TAATTTAGTATCTTTACATGCGGGCATTATGTCATA [TGCATGCA_site167]”, the “gcPBM binding intensity (ln)” value is 8.74 ± 0.4.

With “TTATAAATAAAAAATACACACATATATATATATATA [CACACA_site207]”, the “gcPBM binding intensity (ln)” value was 9.64 ± 0.2.

Turning to “AGCACACCCACAAAAACACACACAAAGGTGTTCTTA [CACACA_site8355]”, the “gcPBM binding intensity (ln)” value came to 9.39 ± 0.42.

Turning to “AAATTTTCACTTCAAAAACACACGTATTTTTTTCCT [CACACA_site3813]”, the “gcPBM binding intensity (ln)” value was 8.8 ± 0.47.

“CAAAAAATTCAACACACACACACACCGATAAATAAA [CACACA_site8330]”: the “gcPBM binding intensity (ln)” value is 10.11 ± 0.071.

In the case of “CCCATGTAATATTAAACACACACTCATATAACACAA [CACACA_site7906]”, the “gcPBM binding intensity (ln)” value came to 9.36 ± 0.26.

Consider “AGCAGACACCAACACACACACATATATATATATATA [CACACA_site337]”, for which the “gcPBM binding intensity (ln)” value worked out at 10.4 ± 0.13.

Take “AAATATATTATATCATATATTAAAGCATATATTAAA [CACACA_negctrl_site1624]”: the “gcPBM binding intensity (ln)” value worked out at 8.43 ± 0.42.

Consider “AAAAAAAAAAAAAACACACACACACCCAAATATATA [CACACA_site1169]”, for which the “gcPBM binding intensity (ln)” value was 10.2 ± 0.44.

As for “ACAAAAAAAATAAGCACACATATATATATATATATA [CACACA_site816]”, the “gcPBM binding intensity (ln)” value is 10.1 ± 0.38.

For the sequence “AAAGGGGATATATGAACACACAAAAAAAAAATATAT [CACACA_site2896]”, the “gcPBM binding intensity (ln)” value was found to be 9.13 ± 0.68.

In the case of “ATAGGTGAATACTAATATAAATTCAAGAGGGAAAAG [CACACA_negctrl_site720]”, the “gcPBM binding intensity (ln)” value came to 8.9 ± 0.55.

On to “TGGTATATATTTCCTTGTACATATAATATATATTGT [XGTACX_site3961]”, for which the “gcPBM binding intensity (ln)” value was determined as 8.94 ± 0.51.

As to “TATATTTATAAGTGTACACATTATATAAATCCCTAT [CACACA_site6122]”, the “gcPBM binding intensity (ln)” value was 8.65 ± 0.42.

Consider “TATTTTTTTTCGTAATGTACATAAAAAATGCAAAAA [XGTACX_site8491]”, for which the “gcPBM binding intensity (ln)” value is 8.27 ± 0.36.

Turning to “AAAAAAACATAAAATACACACAACCTTAAGAATGTA [CACACA_site3293]”, the “gcPBM binding intensity (ln)” value worked out at 9.12 ± 0.38.

Consider “AAAAAAAAAAAAAACACACACACACGCATACACATA [CACACA_site7364]”, for which the “gcPBM binding intensity (ln)” value came out at 10.2.

Consider “AAAAAAAAAAAAAACACACACACACGCACATATACA [CACACA_site7288]”, for which the “gcPBM binding intensity (ln)” value amounted to 10.1 ± 0.3.

On to “AAAAAAAAAAGACACACACACACACGCATATACATA [CACACA_site7289]”, for which the “gcPBM binding intensity (ln)” value is 10.18 ± 0.05.

For “GACACCCATAAATATACACACGCACAACACAAAATA [CACACA_site8944]”, the “gcPBM binding intensity (ln)” value was found to be 9.46 ± 0.38.

Turning to “TTTATATATAAATAATGTACAAAAAATTTTAAAAAG [XGTACX_site7990]”, the “gcPBM binding intensity (ln)” value is 8.39 ± 0.39.

Take “AGAAAAGGACATATATGTACTTATCAATATAGAAAC [XGTACX_site1042]”: the “gcPBM binding intensity (ln)” value came out at 9.04 ± 0.48.

For “AACACGCACAGACACACACACAAAAATGATTAAAAA [CACACA_site7195]”, the “gcPBM binding intensity (ln)” value worked out at 9.71 ± 0.61.

In the case of “AAATAAATAAATAAATAAACAAATATGTATAAATGG [XGTACX_negctrl_site153]”, the “gcPBM binding intensity (ln)” value was found to be 8.85 ± 0.51.

For “CAGATAAATAAACACACACACACATATATATATATA [CACACA_site9311]”, the “gcPBM binding intensity (ln)” value was determined as 10.16 ± 0.078.

On to “GATAAATTAAAACACACACACATATATATATATATA [CACACA_site3962]”, for which the “gcPBM binding intensity (ln)” value stood at 9.99 ± 0.042.

Take “TATAAATAAAAACACACACACACATATATATATATA [CACACA_site2268]”: the “gcPBM binding intensity (ln)” value turned out to be 10.2.

“AAGAGAAATGGGCACACACACACATATTATAGATAT [CACACA_site6828]”: the “gcPBM binding intensity (ln)” value is 9.8 ± 0.21.

As for “ATATTAAACAAACACACACACATATATATATATATA [CACACA_site3383]”, the “gcPBM binding intensity (ln)” value was found to be 10.2 ± 0.35.

For the sequence “TAATAAATAAGACACACACACATATATATATATTAT [CACACA_site1389]”, the “gcPBM binding intensity (ln)” value is 9.8 ± 0.2.

Turning to “AAGGATATAACATACACACACACACCGATATATATA [CACACA_site6136]”, the “gcPBM binding intensity (ln)” value is 10 ± 0.29.

With “AAACTTGTAAGAAACACACACACACGCATATAAATA [CACACA_site6518]”, the “gcPBM binding intensity (ln)” value came to 9.98 ± 0.099.

Regarding “AAATAAATAAAAAACACACACAAATAAATAAATATA [CACACA_site2249]”, the “gcPBM binding intensity (ln)” value came to 9.46 ± 0.39.

Consider “AAGGTATTTATAACTACACACTTATTTATAACCTAA [CACACA_site6194]”, for which the “gcPBM binding intensity (ln)” value was 8.7 ± 0.43.

As to “CAATTAAACAATTAAACATGCAAAATGATATAATAA [TGCATGCA_site240]”, the “gcPBM binding intensity (ln)” value was 8.87 ± 0.49.

The record behind these values is the supplement of paper PMC11417369.
